# PubChem BioAssay
# Results filed as inconclusive are left out. Active and inactive are the calls of the source. Unless noted, the rule behind the calls is not given here.
# What was measured:
# [1] = biological target: ATP-dependent translocase ABCB1 (Homo sapiens) (UniProt P08183); test: MDR1 (ABCB1) efflux transporter inhibition, cell-based (AID 377; in the data active = fluorescence slope change above about 50%); conditions: MDR1-expressing cells, fluorescent substrate accumulation slope; stronger effect = higher value; concentration not given here
# [2] = reducers of polyQ inclusions in PC12 cells, cell-based, NGF-treated PC12, GFPQ80 (AID 1614); conditions: PC12 NGF-treated GFP-polyQ80 inclusion reduction;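 note: lower means fewer inclusions and 0 means no inclusions at all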
# [3] = circadian clock period modulators, cell-based, LOPAC library, luminescence reporter (AID 2774); conditions: circadian reporter cells, at 7 µM, actives lie on both sides;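 note: values are relative to mean of DMSO wells on each plate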
# [4] = test system: Hepatitis C virus NS3 helicase; test: HCV NS3 helicase inhibitors, primary screen, biochemical, fluorescence polarization, LOPAC1280 library (AID 687035; in the data active = inhibition above about 37%); conditions: Purified HCV NS3 helicase, Cy5-dT15 ssDNA binding fluorescence polarization; stronger effect = higher value; concentration not given here
# [5] = Cy5 fluorescence quenching or enhancement artefacts, artefact control for HCV NS3 helicase inhibitor project, biochemical, LOPAC1280 (AID 687037); conditions: Cy5-DNA-NS3h complex fluorescence interference counterscreen
# [6] = phospholipid biosynthesis inhibitors in animal cells, primary screen, cell-based, LOPAC library, screen 4 (AID 1347384); conditions: phospholipid biosynthesis inhibition screen, at 10 µM
# Sequence of ATP-dependent translocase ABCB1 (Homo sapiens) (P08183 whole entry, looked up): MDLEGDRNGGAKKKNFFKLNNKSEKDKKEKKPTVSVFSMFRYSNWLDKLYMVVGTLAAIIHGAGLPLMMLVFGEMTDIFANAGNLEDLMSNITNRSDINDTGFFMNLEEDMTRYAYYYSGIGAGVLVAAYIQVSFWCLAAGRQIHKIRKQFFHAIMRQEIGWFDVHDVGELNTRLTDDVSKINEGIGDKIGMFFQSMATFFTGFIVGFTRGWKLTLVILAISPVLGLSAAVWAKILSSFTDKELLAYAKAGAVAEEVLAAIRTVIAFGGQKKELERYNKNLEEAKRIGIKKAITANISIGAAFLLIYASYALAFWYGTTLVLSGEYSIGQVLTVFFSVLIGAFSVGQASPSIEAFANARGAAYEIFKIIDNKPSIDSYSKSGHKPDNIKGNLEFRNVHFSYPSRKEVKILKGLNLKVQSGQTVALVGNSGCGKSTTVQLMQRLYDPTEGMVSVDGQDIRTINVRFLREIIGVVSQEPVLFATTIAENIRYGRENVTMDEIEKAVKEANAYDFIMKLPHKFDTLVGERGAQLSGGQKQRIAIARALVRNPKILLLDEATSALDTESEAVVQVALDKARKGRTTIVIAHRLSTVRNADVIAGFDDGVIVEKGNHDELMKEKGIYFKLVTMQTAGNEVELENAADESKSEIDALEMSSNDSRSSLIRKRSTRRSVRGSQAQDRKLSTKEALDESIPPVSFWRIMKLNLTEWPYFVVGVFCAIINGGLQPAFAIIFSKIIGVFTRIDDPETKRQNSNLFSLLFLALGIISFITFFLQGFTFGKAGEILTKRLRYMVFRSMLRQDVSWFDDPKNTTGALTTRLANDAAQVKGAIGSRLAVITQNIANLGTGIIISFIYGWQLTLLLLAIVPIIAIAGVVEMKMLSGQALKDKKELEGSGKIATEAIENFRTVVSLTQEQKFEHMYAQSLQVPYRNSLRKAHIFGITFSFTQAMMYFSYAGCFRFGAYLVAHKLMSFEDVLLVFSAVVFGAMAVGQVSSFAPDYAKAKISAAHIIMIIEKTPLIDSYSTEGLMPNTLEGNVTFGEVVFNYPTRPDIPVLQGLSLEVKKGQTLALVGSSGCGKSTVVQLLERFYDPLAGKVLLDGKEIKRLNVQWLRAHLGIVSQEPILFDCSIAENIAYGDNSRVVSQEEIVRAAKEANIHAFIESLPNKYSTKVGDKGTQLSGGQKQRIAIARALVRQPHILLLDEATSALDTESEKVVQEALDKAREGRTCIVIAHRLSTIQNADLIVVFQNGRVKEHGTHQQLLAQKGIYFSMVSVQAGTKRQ
SMILES,fluorescence slope change [1],inclusion score [2],period change [3],inhibition [4],fluorescence ratio (interference) [5],outcome [6]
Cc1onc(-c2c(Cl)cccc2Cl)c1C(=O)N[C@@H]1C(=O)N2[C@@H]1SC(C)(C)[C@@H]2C(=O)O,74.3% (active),2,,,,
NS(=O)(=O)c1cc2c(cc1C(F)(F)F)NCNS2(=O)=O,,2,,,,
Nc1nc(N)c2nc(-c3ccccc3)c(N)nc2n1,,,0.185 h (inactive),-2% (inactive),1 (inactive),inactive
C[C@H](CS)C(=O)N1CCC[C@H]1C(=O)O,,2,0.01 h (inactive),0% (inactive),1 (inactive),inactive
O=C(CCCN1CC=C(n2c(=O)[nH]c3ccccc32)CC1)c1ccc(F)cc1,53.4% (active),,,,,
CSc1ccc2c(c1)N(CCC1CCCCN1C)c1ccccc1S2 (centres undefined),,,-0.225 h (inactive),-3% (inactive),0.9 (inactive),inactive
CCOC(=O)[C@H](CCc1ccccc1)N[C@@H](C)C(=O)N1Cc2ccccc2C[C@H]1C(=O)O,,2.5,,,,
CCN(CC)CCOC(=O)c1ccc(N)cc1,,1.5,-0.065 h (inactive),0% (inactive),1 (inactive),inactive
CC(=O)CCCCn1c(=O)c2c(ncn2C)n(C)c1=O,121% (active),2,0.02 h (inactive),-4% (inactive),1 (inactive),inactive
CC(C)[N+](C)(CCOC(=O)C1c2ccccc2Oc2ccccc21)C(C)C,80.1% (active),2,0.06 h (inactive),0% (inactive),1 (inactive),inactive
CC(N=C(NC#N)Nc1ccncc1)C(C)(C)C (centres undefined),190% (active),,0.07 h (inactive),-5% (inactive),1 (inactive),inactive
CC[N+](C)(C)c1cccc(O)c1,82.5% (active),2,0.07 h (inactive),-3% (inactive),1 (inactive),inactive
O=C1NC(=O)C(c2ccccc2)(c2ccccc2)N1,,2,0.02 h (inactive),1% (inactive),1 (inactive),inactive
CN(C)CCOC(C)(c1ccccc1)c1ccccn1 (centres undefined),,2,0.205 h (inactive),-2% (inactive),1.1 (inactive),inactive
Cc1ccc(S(=O)(=O)NC(=O)NN2CCCCCC2)cc1,5.1% (inactive),2,0.08 h (inactive),-1% (inactive),1 (inactive),inactive
CC(C)NCC(O)c1cc(O)cc(O)c1 (centres undefined),14.9% (inactive),2,-0.17 h (inactive),-4% (inactive),0.9 (inactive),inactive
CC(=O)Nc1nnc(S(N)(=O)=O)s1,,2,0.15 h (inactive),-1% (inactive),1 (inactive),inactive
NC(=O)N1c2ccccc2C=Cc2ccccc21,,2,0.01 h (inactive),-1% (inactive),1 (inactive),inactive
OC(CCN1CCCCC1)(c1ccccc1)C1CCCCC1 (centres undefined),66% (active),,0 h (inactive),0% (inactive),1 (inactive),inactive
CN(C)CCC=C1c2ccccc2CCc2ccccc21,,,0.175 h (inactive),-5% (inactive),0.9 (inactive),inactive
NS(=O)(=O)c1cc(C2(O)NC(=O)c3ccccc32)ccc1Cl (centres undefined),22.1% (inactive),2,,,,
